Screen size: about 2,400 compounds; about 750 (31%) were called active. The list shows a part of the results. Unmarked numbers belong to inactive results.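 Rule for the calls: active = median signal gain over dofetilide-blocked control wells reaching their mean plus 3 SD, so readout 1 at least 0; inactive = the rest.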

In this experiment the target is Voltage-gated inwardly rectifying potassium channel KCNH2 (Homo sapiens) (UniProt Q12809). As to the kind of experiment: modulators restoring hERG flux under dofetilide – cell-based, thallium flux, duplicate retest, dofetilide IC70, confirmation (AID 1835). Conditions: hERG cell line, FluxOR thallium flux, dofetilide-blocked; at 10 µM; hits give high values.
Chain of Voltage-gated inwardly rectifying potassium channel KCNH2 (Homo sapiens) (Q12809 whole entry, looked up): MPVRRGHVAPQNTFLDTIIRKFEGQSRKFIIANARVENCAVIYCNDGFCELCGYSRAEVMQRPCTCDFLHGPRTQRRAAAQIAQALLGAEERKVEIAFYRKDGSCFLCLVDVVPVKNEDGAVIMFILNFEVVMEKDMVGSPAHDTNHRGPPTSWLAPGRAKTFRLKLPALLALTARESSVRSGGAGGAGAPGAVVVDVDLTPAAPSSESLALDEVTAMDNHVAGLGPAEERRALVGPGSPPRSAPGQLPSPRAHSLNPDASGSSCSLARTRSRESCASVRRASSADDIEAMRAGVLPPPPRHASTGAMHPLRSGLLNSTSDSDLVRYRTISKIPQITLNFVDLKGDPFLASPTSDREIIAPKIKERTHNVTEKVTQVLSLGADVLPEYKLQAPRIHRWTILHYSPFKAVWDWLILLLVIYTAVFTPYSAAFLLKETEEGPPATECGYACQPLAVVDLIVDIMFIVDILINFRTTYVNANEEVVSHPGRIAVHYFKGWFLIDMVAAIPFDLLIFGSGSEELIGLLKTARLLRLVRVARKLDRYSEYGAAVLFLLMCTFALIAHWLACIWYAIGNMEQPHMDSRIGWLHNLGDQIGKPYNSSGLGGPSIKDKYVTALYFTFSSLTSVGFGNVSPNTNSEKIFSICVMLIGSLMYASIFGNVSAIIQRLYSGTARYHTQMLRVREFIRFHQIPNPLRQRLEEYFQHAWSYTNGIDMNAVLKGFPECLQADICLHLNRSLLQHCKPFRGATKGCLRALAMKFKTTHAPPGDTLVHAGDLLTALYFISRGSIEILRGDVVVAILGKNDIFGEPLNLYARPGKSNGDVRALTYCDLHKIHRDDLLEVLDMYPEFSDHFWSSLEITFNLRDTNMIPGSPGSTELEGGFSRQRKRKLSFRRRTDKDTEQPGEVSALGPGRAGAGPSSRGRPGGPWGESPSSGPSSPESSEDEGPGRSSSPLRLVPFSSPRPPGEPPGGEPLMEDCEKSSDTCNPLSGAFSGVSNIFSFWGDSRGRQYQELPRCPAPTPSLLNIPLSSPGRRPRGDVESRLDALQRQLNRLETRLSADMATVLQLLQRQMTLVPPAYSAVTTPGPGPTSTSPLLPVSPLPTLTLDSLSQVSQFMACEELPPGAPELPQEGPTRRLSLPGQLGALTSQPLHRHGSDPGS
Regarding `O=C(CCc1ccccc1)NC(=S)Nc1cc(C(F)(F)F)ccc1N1CCOCC1`, the activity increase over dofetilide control, less the hit threshold is -14%.

For the compound `C=C(C)CSc1nnc2[nH]c(=O)cc(N)n12`, the activity increase over dofetilide control, less the hit threshold is -19%.

Consider `Cc1nn(-c2cccc(C(F)(F)F)c2)c(Cl)c1/C=N/Nc1cccc(C(=O)O)c1`, for which the activity increase over dofetilide control, less the hit threshold is -28%.

On to `COc1ccccc1/C=C1\SC(=S)N(NS(=O)(=O)c2ccc(C)cc2)C1=O`, for which the activity increase over dofetilide control, less the hit threshold was -20%.

For `COc1ccc(Br)cc1CNc1ccccc1`, the activity increase over dofetilide control, less the hit threshold is -21%.

Regarding `COC(=O)C1=NN(C(=O)c2ccc(C)cc2)C(O)(c2ccc(Cl)cc2)C1` (stereo not drawn), the activity increase over dofetilide control, less the hit threshold is 92% (active).

As for `CN(C)C(=O)c1cc(C(=O)c2ccc(Cl)cc2Cl)c[nH]1`, the activity increase over dofetilide control, less the hit threshold is -4%.

For the compound `Oc1c(Br)cc(Br)cc1CNc1cccc2cccnc12`, the activity increase over dofetilide control, less the hit threshold was -19%.

Take `CC(NS(=O)(=O)c1ccccc1)C(N)=O` (stereo not drawn): the activity increase over dofetilide control, less the hit threshold was -10%.

Regarding `CC(C)COc1ccc(-c2nn(-c3ccccc3)cc2C(=O)Nc2nccs2)cc1`, the activity increase over dofetilide control, less the hit threshold was 20% (active).

Turning to `Cn1c(=O)c(-c2cc(=O)[nH][nH]2)c(O)c2ccccc21`, the activity increase over dofetilide control, less the hit threshold is 2% (active).

Regarding `COc1ccc(S(=O)(=O)N(CCc2ccccc2)CC(=O)O)cc1`, the activity increase over dofetilide control, less the hit threshold is -12%.

Take `CCN(CC)C(=S)NC(=O)c1ccc(F)cc1`: the activity increase over dofetilide control, less the hit threshold is -9%.

As to `Cn1c(CNC(=O)CNC(=O)c2ccc(F)cc2)cc(=O)n(C)c1=O`, the activity increase over dofetilide control, less the hit threshold is -15%.

For the compound `O=C1NC(=S)S/C1=C\c1ccc2ccccc2c1`, the activity increase over dofetilide control, less the hit threshold is 28% (active).

In the case of `CCOC(=O)c1c(C=O)c(C)n(Cc2ccccc2)c1C`, the activity increase over dofetilide control, less the hit threshold is -5%.

On to `Cc1cccc(NC(=S)NC(=O)c2ccco2)c1C`, for which the activity increase over dofetilide control, less the hit threshold was 52% (active).

As to `O=C1NCC(=O)N2C(c3ccccc3)c3[nH]c4ccccc4c3C[C@@H]12` (stereo partly drawn), the activity increase over dofetilide control, less the hit threshold was -22%.

As to `CCCN1C(=O)/C(=C/c2ccc(C)s2)NC1=S`, the activity increase over dofetilide control, less the hit threshold is 71% (active).

As for `Cc1ccc(-c2nc3ccccc3c(=O)n2O)cc1`, the activity increase over dofetilide control, less the hit threshold is 14% (active).

Consider `COC(=O)n1c(=S)oc2cc(Cl)ccc21`, for which the activity increase over dofetilide control, less the hit threshold is -13%.

With `Cc1ccc(/C=N/N2C(=O)c3ccccc3NC2c2ccc(C)cc2)cc1` (stereo not drawn), the activity increase over dofetilide control, less the hit threshold was -7%.

On to `Cc1c(-c2ccn[nH]2)cc(NC(=O)c2ccc(Cl)cc2)c(=O)n1N`, for which the activity increase over dofetilide control, less the hit threshold was 7% (active).

On to `O=c1c2ccccc2nc(-c2ccc(Cl)c(Cl)c2)n1O`, for which the activity increase over dofetilide control, less the hit threshold was 36% (active).

As to `O=C(O)COc1ccc(NC(=O)c2ccc3c(c2)C(=O)N(C2CCCCC2)C3=O)cc1`, the activity increase over dofetilide control, less the hit threshold is 4% (active).

Take `CC(C)CN(C(=O)COC(=O)CNC(=O)c1ccccc1F)c1c(N)n(Cc2ccccc2)c(=O)[nH]c1=O`: the activity increase over dofetilide control, less the hit threshold is -11%.

`N#Cc1c2n(c3c(=O)n(Cc4ccc(Cl)cc4)cnc13)CCCC2`: the activity increase over dofetilide control, less the hit threshold is -14%.

Turning to `COC(=O)CNc1nc(Cl)nc(Nc2ccc(C)cc2)n1`, the activity increase over dofetilide control, less the hit threshold is -7%.

(Values after PubChem BioAssay AID1835 (Johns Hopkins Ion Channel Center, 2009).)
